# Compound activity deposited in PubChem by several laboratories.
# Smad3 inh – blocks human Smad3 binding to FoxH1 peptide; P84022; AID 630; TR-FRET Smad3/Dy647-FoxH1 peptide binding, europium anti-His; inhibition, % at 25 µM; actives 0.29% (n = 88,000);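 active means compounds that reduce the energy-transfer binding signal between the protein and its labelled peptide by more than half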;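 further: 0% = Smad3 plus labelled peptide maximal FRET and 100% = peptide-only background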
# ERa SRC1 inh – blocks coactivator binding to human estrogen receptor alpha | P03372 | TR-FRET ER-alpha LBD / SRC-1 peptide, estradiol-bound | inhibition, % at 25.6 µM | actives 1.7% (n = 86,000) | AID 629; in the data active means inhibition above about 50%;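 further: 0% = receptor plus peptide control and 100% = peptide only without receptor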
# PLK1 kinase inh – PLK1 (human) kinase inhibition. inhibition, % at 10 µM. actives 0.53% (n = 97,000). P53350. recombinant PLK1 kinase, TR-FRET peptide phosphorylation. AID 619;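 active means inhibition of 50% or more in the single-concentration screen; inactive means inhibition below 50%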;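 further: 0% = DMSO max control and 100% = H-89 dihydrochloride min control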
# Plk1 PBD FP – blocks phosphopeptide binding to human Plk1 polo box domain; Plk1 PBD phosphopeptide binding, fluorescence polarization; actives 0.13% (n = 97,000); inhibition, %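 (tested at about 20 µM)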; in the data active means inhibition above about 34%, passing the limit was not always enough
# ERa coact pot – ER-alpha (human) coactivator binding potentiation; P03372; TR-FRET ERalpha-LBD/SRC-Cy5 coactivator binding, 2 h; 100 = basal binding, no effect; coactivator binding (% of control), % at 25.6 µM; actives 1.3% (n = 86,000); in the data active means activity above about 200%;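 further: binding measured in presence of low estradiol as agonist stimulus; 0% = peptide alone without receptor and 100% = receptor with peptide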
# ERb coact inh – blocks coactivator binding to human estrogen receptor beta | Q92731 | TR-FRET ER-beta LBD / SRC1-Cy5 peptide binding; receptor agonist-loaded with 1 µM estradiol | inhibition, % at 25.6 µM | actives 1.3% (n = 86,000);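 active means compounds whose percent inhibition of the receptor-coactivator binding signal exceeds about 50% in the single-dose screen, limit read from the data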;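 further: 0% = receptor plus peptide wells without compound and 100% = peptide-only wells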
# Target sequence (Q92731 whole entry, looked up, the tested form may be a part): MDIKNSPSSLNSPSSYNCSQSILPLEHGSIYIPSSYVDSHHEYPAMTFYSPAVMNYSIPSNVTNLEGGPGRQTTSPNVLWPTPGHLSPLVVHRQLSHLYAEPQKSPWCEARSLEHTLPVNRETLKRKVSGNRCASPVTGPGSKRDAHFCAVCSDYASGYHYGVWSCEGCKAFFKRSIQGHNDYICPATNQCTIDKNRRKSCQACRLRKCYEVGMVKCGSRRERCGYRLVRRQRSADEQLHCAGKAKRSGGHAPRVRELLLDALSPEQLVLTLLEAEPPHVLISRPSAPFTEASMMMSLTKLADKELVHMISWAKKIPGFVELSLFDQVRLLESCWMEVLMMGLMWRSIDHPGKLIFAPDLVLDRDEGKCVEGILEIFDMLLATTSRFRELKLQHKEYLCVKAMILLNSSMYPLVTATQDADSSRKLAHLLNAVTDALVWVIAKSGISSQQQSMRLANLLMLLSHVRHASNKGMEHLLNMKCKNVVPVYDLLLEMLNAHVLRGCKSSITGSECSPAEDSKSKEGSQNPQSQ
# The depositor's hits bear a star; . = no result shown; [ ] = another dose, or the depositor's remark. In the library only some 3.3% were active in any assay of this set; here they are far more common.
SMILES,Smad3 inh,ERa SRC1 inh,PLK1 kinase inh,Plk1 PBD FP,ERa coact pot,ERb coact inh
COc1cccc(C2CC(c3cccc(OC)c3)n3nc(N)nc3N2)c1 (stereo not given),4,-11,.,.,121,-2
COC(=O)c1ccc(-c2ccco2)n1Cc1nc(-c2ccc(OC)c(OC)c2)oc1C,0,70*[fluorescence artefact?],.,.,98,67*[fluorescence artefact?]
c1ccc(Cn2ncc3c2ncn2c(-c4ccncc4)nnc32)cc1,-6,-7,.,.,110,-5
O=C(Nc1ccccc1C(=O)O)c1ccc2ccccc2n1,6,1,-12,10,94,91*[fluorescence artefact?]
O=C(Cc1cccs1)Nc1ccc(C(=O)O)cc1,-5,1,-3,-2,117,4
O=S(=O)(C[C@H](O)C(Cl)(Cl)Cl)NNc1ccccc1,23,.,.,.,.,.
O=C(OCc1nnc(-c2ccccc2)o1)c1ccc(S(=O)(=O)NCc2ccco2)cc1,-2,53*[fluorescence artefact?],-8,-4,110,49
COCCNC(C)C(=O)Nc1ccc(Br)cc1 (stereo not given),-2,-7,.,.,97,-6
CCSCCCC(=O)O,1,.,.,.,.,.
CC(C)(CN)SCc1ccccc1,4,.,.,.,.,.
O=C1c2ccccc2C(=O)c2c1ccc(N1C(=O)c3ccccc3C1=O)c2-c1c(N2C(=O)c3ccccc3C2=O)ccc2c1C(=O)c1ccccc1C2=O,37,.,.,.,.,.
N#CC1=C(N)OC2=C(C(=O)CCC2)C1CCc1ccccc1 (stereo not given),-15,100*[fluorescence artefact?],-39,-12,90,8
CCCN(CCC)C(=O)Cn1c2ccccc2c2nc(=O)cc(C)n21,.,.,-1,-19,.,.
C[C@@H](N)/C(N)=N\O,5,.,.,.,.,.
COc1cccc(-n2nnnc2SCC(=O)Nc2ccc3c(c2)OCCO3)c1,.,.,-5,21,.,.
Cc1ccc(S(=O)(=O)Cc2ccc(C(=O)N3CCc4ccccc4C3)o2)cc1,5,78*[fluorescence artefact?],5,13,50,76*
Cc1cc(C)c(C#N)c(Sc2nnnn2-c2ccccc2)n1,-14,9,-25,19,75,27
C=CCNc1sc(C(=O)c2ccc(C)cc2)c(N)c1C#N,6,5,-7,1,86,16
COc1cc(NCCCC(C)N)c2ncccc2c1 (stereo not given),21,70*[fluorescence artefact?],33,8,4,90*[fluorescence artefact?]
Cc1ccc2oc(=O)c3cc(C(=O)N4CCN(c5ncccn5)CC4)sc3c2c1,-12,74*[fluorescence artefact?],.,.,142,29
O=C(NC1CCCC1)c1ccc2nc[nH]c2c1,8,3,-1,-29,110,7
COC(=O)c1ccc(C(=O)OC)c(NC(=O)c2cc3ccccc3o2)c1,21,15,-16,-24,364*[fluorescence artefact?],19
NCC(=O)Nc1ccccc1,2,.,.,.,.,.
CC(=O)c1ccc(OCC(O)CN2CCN(c3ccccn3)CC2)cc1 (stereo not given),3,-7,69*,4,103,-4
Cc1ccc(NC(=O)Cn2c(=O)oc3cc(S(=O)(=O)N4CCC(C)CC4)ccc32)cc1C,2,43,-12,25,52,62*[fluorescence artefact?]
COc1ccc(C(=O)Cn2nnc(-c3cccs3)n2)cc1,-18,1,-3,11,93,78*[fluorescence artefact?]
COc1cc2c3nnc(-c4ccc(F)cc4)c-3cn(Cc3ccc(C)cc3)c2cc1OC,-83,6,-10,-16,591*[fluorescence artefact?],51*[fluorescence artefact?]
O=C(O)CCC(=O)Nc1ccc(N2CCCCC2)c(C(=O)O)c1,9,-19,-8,-18,120,-22
O=C(Nc1cccc(C(F)(F)F)c1)C1CCCN(S(=O)(=O)c2cnc[nH]2)C1 (stereo not given),0,-3,-1,-16,111,-13
